Laboratory results as given in PubChem BioAssay (NCI).
The panel holds about 83,000 compounds, 20% with a hit somewhere; the sample as a whole holds those more often.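 Note: values are percent growth. 100 is the growth of untreated cells, values between 100 and 0 indicate rising inhibition; between -100 and 0 indicates cell death.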 The source made the active and inactive calls. Rule for the calls: active = growth percent below 10; inactive = the rest.

Experiments:
Assay in all cases: NCI-60 one-dose screen, 48 h (100 = growth as untreated, 0 = no growth, -100 = all killed)
Details in all cases: 10 µM unless noted
HCT-15 colon = system: HCT-15 colon
HT29 colon = system: HT29 colon
SNB-75 CNS = system: SNB-75 CNS
SNB-19 CNS = system: SNB-19 CNS
U251 CNS = system: U251 CNS
PC-3 prostate = system: PC-3 prostate
SK-MEL-5 melanoma = system: SK-MEL-5 melanoma
UACC-62 melanoma = system: UACC-62 melanoma
LOX IMVI melanoma = system: LOX IMVI melanoma
SK-MEL-28 melanoma = system: SK-MEL-28 melanoma
SK-MEL-2 melanoma = system: SK-MEL-2 melanoma
EKVX NSCLC = system: EKVX NSCLC
SN12C renal = system: SN12C renal
UO-31 renal = system: UO-31 renal
TK-10 renal = system: TK-10 renal
ACHN renal = system: ACHN renal
CAKI-1 renal = system: CAKI-1 renal
A498 renal = system: A498 renal
CCRF-CEM leukemia = system: CCRF-CEM leukemia
MOLT-4 leukemia = system: MOLT-4 leukemia

Measured: growth

O=C(COc1ccc(/C=C2\Oc3ccc4ccccc4c3C2=O)cc1)c1ccc(Cl)cc1
inactive: HCT-15 colon 92% | HT29 colon 87.2% | SNB-75 CNS 83% | SNB-19 CNS 98.3% | U251 CNS 94.7% | PC-3 prostate 93.8% | SK-MEL-5 melanoma 92.6% | UACC-62 melanoma 94.3% | LOX IMVI melanoma 53.7% | SK-MEL-28 melanoma 112% | SK-MEL-2 melanoma 73.8% | EKVX NSCLC 103% | SN12C renal 98.9% | TK-10 renal 114% | ACHN renal 107% | CAKI-1 renal 98.8% | A498 renal 155% | MOLT-4 leukemia 33.8%
active: UO-31 renal 5.25% | CCRF-CEM leukemia -26.9%

CC[C@@H](C)/C=C(C)/C=C/C(O)=C1\C(=O)N[C@@H](Cc2ccc(OC(=O)[C@@](OC)(c3ccccc3)C(F)(F)F)cc2)C1=O
inactive: HCT-15 colon 102% | HT29 colon 114% | SNB-75 CNS 101% | SNB-19 CNS 96.6% | U251 CNS 83.9% | PC-3 prostate 37.3% | SK-MEL-5 melanoma 110% | UACC-62 melanoma 98.9% | LOX IMVI melanoma 50.3% | SK-MEL-28 melanoma 103% | SK-MEL-2 melanoma 80.2% | EKVX NSCLC 54.1% | SN12C renal 86.5% | UO-31 renal 70.9% | TK-10 renal 96.8% | ACHN renal 103% | CAKI-1 renal 30.5% | A498 renal 64.7% | CCRF-CEM leukemia 29.7% | MOLT-4 leukemia 41.6%

COc1ccc(C2=NN(C(N)=S)C(c3ccc4c(c3)OCO4)C2)cc1 (stereo not given)
active: HT29 colon 7.46% | LOX IMVI melanoma -18.2% | UO-31 renal -7.08% | CAKI-1 renal 6.32% | CCRF-CEM leukemia 5.49%
inactive: HCT-15 colon 23.2% | SNB-75 CNS 26.5% | SNB-19 CNS 46.9% | U251 CNS 21.6% | PC-3 prostate 33.3% | SK-MEL-5 melanoma 41.5% | UACC-62 melanoma 43.6% | SK-MEL-28 melanoma 75.4% | SK-MEL-2 melanoma 47% | EKVX NSCLC 29.1% | SN12C renal 31% | TK-10 renal 50.2% | ACHN renal 22% | A498 renal 49.2% | MOLT-4 leukemia 13.8%

Nc1ccc2c(c1Br)Cc1ccccc1-2
inactive: HCT-15 colon 69.9% | HT29 colon 111% | SNB-75 CNS 87.7% | SNB-19 CNS 98.9% | U251 CNS 93.6% | PC-3 prostate 83.4% | SK-MEL-5 melanoma 107% | UACC-62 melanoma 91% | LOX IMVI melanoma 90.5% | SK-MEL-28 melanoma 121% | SK-MEL-2 melanoma 94.2% | EKVX NSCLC 68% | SN12C renal 86.6% | UO-31 renal 54.4% | TK-10 renal 123% | ACHN renal 95.8% | CAKI-1 renal 98.6% | A498 renal 86.8% | CCRF-CEM leukemia 53.2% | MOLT-4 leukemia 68.4%

COc1cc(/C=N/NC(=O)c2ccc(C(F)(F)F)nc2Nc2cc(Cl)ccc2C)cc(OC)c1OC
inactive: HCT-15 colon 104% | HT29 colon 127% | SNB-75 CNS 96% | SNB-19 CNS 75.4% | U251 CNS 87.4% | PC-3 prostate 66.8% | SK-MEL-5 melanoma 102% | UACC-62 melanoma 85% | LOX IMVI melanoma 102% | SK-MEL-28 melanoma 99.5% | SK-MEL-2 melanoma 88.8% | EKVX NSCLC 93.6% | SN12C renal 93.9% | UO-31 renal 103% | TK-10 renal 119% | ACHN renal 104% | CAKI-1 renal 77.5% | A498 renal 100% | CCRF-CEM leukemia 51.5% | MOLT-4 leukemia 61.8%

C[C@H]1C(=O)N2c3ccccc3[C@@]3(O)C[C@@H](n4cnc5ccccc5c4=O)C(=O)N1[C@@H]23
inactive: HCT-15 colon 109% | HT29 colon 120% | SNB-75 CNS 98.3% | SNB-19 CNS 99.7% | U251 CNS 101% | PC-3 prostate 95.6% | SK-MEL-5 melanoma 123% | UACC-62 melanoma 98.3% | LOX IMVI melanoma 97.7% | SK-MEL-28 melanoma 100% | SK-MEL-2 melanoma 19.2% | EKVX NSCLC 103% | SN12C renal 120% | UO-31 renal 86.5% | TK-10 renal 109% | ACHN renal 104% | CAKI-1 renal 99.2% | A498 renal 121% | CCRF-CEM leukemia 95% | MOLT-4 leukemia 105%

Cc1ccc2c(c1)C(=O)/C(=C\Nc1ccc(C(N)=O)cc1)C(O)O2 (stereo not given)
inactive: HCT-15 colon 85.9% | HT29 colon 105% | SNB-75 CNS 74.8% | SNB-19 CNS 106% | U251 CNS 85.6% | PC-3 prostate 76.4% | SK-MEL-5 melanoma 104% | UACC-62 melanoma 106% | LOX IMVI melanoma 85.3% | SK-MEL-28 melanoma 99.8% | SK-MEL-2 melanoma 77.4% | EKVX NSCLC 97.8% | SN12C renal 136% | UO-31 renal 79.3% | TK-10 renal 120% | ACHN renal 104% | CAKI-1 renal 82.3% | A498 renal 115% | CCRF-CEM leukemia 78.3% | MOLT-4 leukemia 80.6%

CCc1ccc(-c2nc(SCC(=O)NC3CCCCC3)n[nH]2)cc1
inactive: HCT-15 colon 88.6% | HT29 colon 101% | SNB-75 CNS 85.4% | SNB-19 CNS 98.7% | U251 CNS 89.3% | PC-3 prostate 77.1% | SK-MEL-5 melanoma 61.5% | UACC-62 melanoma 57.8% | LOX IMVI melanoma 67.8% | SK-MEL-28 melanoma 108% | SK-MEL-2 melanoma 10.2% | EKVX NSCLC 42.1% | SN12C renal 76.4% | UO-31 renal 69.8% | TK-10 renal 88.8% | ACHN renal 64.2% | CAKI-1 renal 85.9% | A498 renal 86.4% | CCRF-CEM leukemia 55.3% | MOLT-4 leukemia 61.6%

O=c1oc2c(cc1-c1ccc([N+](=O)[O-])cc1)C(O)Oc1ccccc1-2 (stereo not given)
inactive: HCT-15 colon 92.2% | HT29 colon 99.9% | SNB-75 CNS 111% | SNB-19 CNS 83.4% | U251 CNS 97.6% | PC-3 prostate 57.5% | SK-MEL-5 melanoma 80.4% | UACC-62 melanoma 78.7% | LOX IMVI melanoma 98.9% | SK-MEL-28 melanoma 99.4% | SK-MEL-2 melanoma 71.6% | EKVX NSCLC 80.7% | SN12C renal 98.4% | UO-31 renal 74.5% | TK-10 renal 95.8% | ACHN renal 103% | CAKI-1 renal 78.2% | A498 renal 84.8% | CCRF-CEM leukemia 62.5% | MOLT-4 leukemia 63.6%

O=C(COc1cccc(/C=C2\Cc3ccccc3C2=O)c1)c1ccc(Cl)cc1
inactive: HCT-15 colon 160% | HT29 colon 69.6% | SNB-75 CNS 101% | SNB-19 CNS 96.5% | U251 CNS 125% | PC-3 prostate 90.3% | SK-MEL-5 melanoma 89.4% | UACC-62 melanoma 91.4% | LOX IMVI melanoma 128% | SK-MEL-28 melanoma 104% | SK-MEL-2 melanoma 72.8% | EKVX NSCLC 88.2% | SN12C renal 95% | UO-31 renal 18.5% | TK-10 renal 163% | ACHN renal 154% | CAKI-1 renal 104% | A498 renal 90.1% | CCRF-CEM leukemia 89.8% | MOLT-4 leukemia 107%

CC(=O)c1ccccc1NC(=O)C(C)(c1ccccc1)c1ccccc1
inactive: HCT-15 colon 104% | HT29 colon 91.1% | SNB-75 CNS 81.1% | SNB-19 CNS 97.1% | U251 CNS 91.6% | PC-3 prostate 66.8% | UACC-62 melanoma 70.9% | LOX IMVI melanoma 81.8% | SK-MEL-28 melanoma 111% | SK-MEL-2 melanoma 70% | EKVX NSCLC 92.7% | SN12C renal 108% | UO-31 renal 81.7% | TK-10 renal 110% | ACHN renal 83.7% | CAKI-1 renal 108% | CCRF-CEM leukemia 77.4% | MOLT-4 leukemia 62%
active: SK-MEL-5 melanoma 6.19% | A498 renal -17.9%

C[C@@H]1C[C@@H]([C@@H](CC2CC(=O)NC(=O)C2)OC(=O)CC(=O)c2ccccc2)C(=O)[C@@H](C)C1
inactive: HT29 colon 10.4% | SNB-75 CNS 17.8% | SNB-19 CNS 18.9% | U251 CNS 14.7% | PC-3 prostate 12.3% | UACC-62 melanoma 11.2% | LOX IMVI melanoma 11.3% | SK-MEL-28 melanoma 13.5% | SK-MEL-2 melanoma 12.5% | EKVX NSCLC 11.4% | A498 renal 16.7% | CCRF-CEM leukemia 15.4%
active: HCT-15 colon 8.97% | SK-MEL-5 melanoma 7.03% | SN12C renal 8.23% | UO-31 renal -10.2% | TK-10 renal 3.61% | ACHN renal 7.54% | CAKI-1 renal -2.54% | MOLT-4 leukemia 9.81%

CC(=O)Nc1c(Cl)cc2c(c1Cl)Cc1ccccc1-2
inactive: HCT-15 colon 99.9% | HT29 colon 106% | SNB-75 CNS 94.7% | SNB-19 CNS 101% | U251 CNS 92.4% | PC-3 prostate 86.9% | SK-MEL-5 melanoma 97.3% | UACC-62 melanoma 84.8% | LOX IMVI melanoma 87.9% | SK-MEL-28 melanoma 124% | SK-MEL-2 melanoma 93.8% | EKVX NSCLC 64.3% | SN12C renal 90.9% | UO-31 renal 69.2% | TK-10 renal 115% | ACHN renal 100% | CAKI-1 renal 86.1% | A498 renal 93.7% | CCRF-CEM leukemia 102% | MOLT-4 leukemia 93%

Cc1nn(-c2nc3ccccc3s2)c(C)c1Oc1ccccc1O
inactive: HCT-15 colon 29.4% | HT29 colon 50.1% | SNB-75 CNS 78.7% | SNB-19 CNS 80% | U251 CNS 33.9% | PC-3 prostate 67% | SK-MEL-5 melanoma 54.6% | UACC-62 melanoma 39% | LOX IMVI melanoma 30.1% | SK-MEL-28 melanoma 22.1% | EKVX NSCLC 93.2% | SN12C renal 73.2% | UO-31 renal 38.9% | TK-10 renal 100% | ACHN renal 57.8% | CAKI-1 renal 98.8% | A498 renal 51.7% | CCRF-CEM leukemia 76.6% | MOLT-4 leukemia 31.6%
active: SK-MEL-2 melanoma -9.64%

CC(=O)OCC(=O)[C@@]1(O)CC[C@H]2[C@@H]3CCC4=CC(=O)CC[C@]4(C)[C@@]3(F)[C@@H](O)C[C@@]21C
inactive: HCT-15 colon 105% | HT29 colon 114% | SNB-75 CNS 113% | SNB-19 CNS 107% | U251 CNS 111% | PC-3 prostate 93.7% | SK-MEL-5 melanoma 94.8% | UACC-62 melanoma 97.3% | LOX IMVI melanoma 96.6% | SK-MEL-28 melanoma 112% | SK-MEL-2 melanoma 104% | EKVX NSCLC 88.8% | SN12C renal 84.2% | UO-31 renal 82.5% | TK-10 renal 99.2% | ACHN renal 98.5% | CAKI-1 renal 115% | A498 renal 103% | CCRF-CEM leukemia 71.7% | MOLT-4 leukemia 90.2%
